Results filed as inconclusive are left out. Activity calls are given as the source filed them. Calls follow the shape of the dose curve; as a rule, active = well fitted curve in the direction sought with a large enough effect; inconclusive = small, poorly fitted or top-dose-only effect, or another doubt; inactive = no such curve, though single readings can be large; an effect the other way counts as inactive or inconclusive.
Key:
[1] = qHTS of pediatric cancer cell lines to identify multiple opportunities for drug repurposing: Confirmatory screen for U-2 OS cells (AID 1347122); conditions: U-2 OS osteosarcoma cell viability; also: nearly all actives have a fitted effect of over 65% in size
In short: (§1)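 Viability after 48 h compound treatment at 37C, 500-1,000 cells/well, read as ATP luminescence with CellTiter-Glo. Primary screens used 11-point (MIPE, 0.78 nM-46 µM) or 8-point (NPC, 0.59 nM-46 µM) final concentrations; follow-up screens used 11-point dilutions.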

[2] = qHTS of pediatric cancer cell lines to identify multiple opportunities for drug repurposing: Confirmatory screen for Rh41 cells (AID 1347123); conditions: Rh41 rhabdomyosarcoma cells, viability/cytotoxicity qHTS;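 also: 48 h compound exposure; nearly all actives have a fitted effect of over 60% in size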
In short: as §1

[3] = qHTS of pediatric cancer cell lines to identify multiple opportunities for drug repurposing: Confirmatory screen for RD cells (AID 1347124); conditions: RD rhabdomyosarcoma cell viability;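 also: cells exposed to compound for 48 h before viability readout; nearly all actives have a fitted effect of over 65% in size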
In short: as §1

[4] = qHTS of pediatric cancer cell lines to identify multiple opportunities for drug repurposing: Confirmatory screen for Rh18 cells (AID 1347125); conditions: Rh18 rhabdomyosarcoma cells, viability; also: nearly all actives have a fitted effect of over 55% in size
In short: as §1

[5] = qHTS of pediatric cancer cell lines to identify multiple opportunities for drug repurposing: Confirmatory screen for Rh30 cells (AID 1347126); conditions: Rh30 rhabdomyosarcoma cell viability; also: nearly all actives have a fitted effect of over 55% in size
In short: as §1

[6] = qHTS of pediatric cancer cell lines to identify multiple opportunities for drug repurposing: Confirmatory screen for Saos-2 cells (AID 1347127); conditions: Saos-2 osteosarcoma cell viability; also: nearly all actives have a fitted effect of over 60% in size
In short: as §1

[7] = qHTS of pediatric cancer cell lines to identify multiple opportunities for drug repurposing: Confirmatory screen for OHS-50 cells (AID 1347128); conditions: OHS-50 osteosarcoma cells viability;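 also: compound exposure lasted 48 h at 37 degrees C; nearly all actives have a fitted effect of over 55% in size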
Source text: Drug repurposing or repositioning has been offered as a strategy for drug development in oncology programs. This approach has special potential for childhood cancers and other rare or orphan diseases, where the expected return on new drug development has been a disincentive to pharmaceuticals.
In this project we exploit the poly-pharmacology of drugs to discover new indications via phenotypic screening of a panel of 19 well-characterized cell lines derived from solid tumors seen in children and adolescents. The goal is to identify approved drugs with previously unrecognized anticancer properties that has the potential to reveal new mechanisms and biological processes involved in carcinogenesis or drug resistance. We employed a titration-based paradigm (quantitative high-throughput screening or qHTS), where all compounds were tested at multiple concentrations for their effect on cell viability. […] We screened the NIH Chemical Genomics Center (NCGC) Pharmaceutical Collection (NPC) and Mechanism Interrogation Plate (MIPE) small molecule collections of approved and investigational compounds against these cell lines; and measured metabolically active cells after 48 hours of compound treatment as a proxy for cell viability. […]
[1] Shen, M et al. Quantitative high-throughput phenotypic screening of pediatric cancer cell lines identifies multiple opportunities for drug repurposing. […]

[8] = qHTS of pediatric cancer cell lines to identify multiple opportunities for drug repurposing: Confirmatory screen for SK-N-SH cells (AID 1347129); conditions: SK-N-SH neuroblastoma cell viability;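 also: cells exposed to compound for 48 h before viability read; nearly all actives have a fitted effect of over 60% in size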
In short: as §1

Measured: Potency
Potency is read from the fitted curve at half-maximal effect.

C[CH2][Hg][S]c1ccccc1C(=O)O
active: [1] 8.27 µM | [2] 1.17 µM | [3] 7.37 µM | [4] 16.5 µM | [5] 4.14 µM | [6] 2.93 µM | [7] 9.27 µM | [8] 5.26 µM
